Laboratory results: PubChem BioAssay (Tox21)
Results filed as inconclusive are left out. A call without a number means that no potency is given here. Values without a mark were called inactive. The source made the active and inactive calls. The call rests on the fitted dose curve; in most records, active means well fitted cell-killing curve with a large enough effect in the repeat runs; inconclusive means weak or mixed curves, or effect the other way; inactive means flat fitted curve, though single readings scatter.

Tests used:
[1] = cAMP Responsive Elements (CRE) small molecule antagonists, cell-based qHTS assay: qHTS cell viability counter screen (AID 2060913); further: nearly all actives have a fitted effect of over 40% in size
Outline: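 Steps: cells plated and held 18 hrs at 37 C/5% CO2; compounds and NKH477 (0.25 uM final) added; 3 hrs incubation; reporter substrate read; CellTiter-Glo added to measure cytotoxicity by luminescence.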

[2] = cAMP Responsive Elements (CRE) small molecule agonists, cell-based qHTS assay: qHTS cell viability counter screen (AID 2060914);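 further: viability read after 3 h of compound exposure; nearly all actives have a fitted effect of over 50% in size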
Outline: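 Cytotoxicity counter screen multiplexed with the CRE-bla reporter assay in HEK 293T cells: 3 h compound exposure at 37 °C, followed by CellTiter-Glo luminescence measured in the same wells.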

N#Cc1ccccc1
Potency [1]: inactive | Potency [2]: inactive

C[C@@H](O)[C@H](N)C(=O)O
viability change, negative = cytotoxic [1]: -1.62% [at 18.9 µM] | activity change, negative = cytotoxicity [2]: -10.8% [at 18.9 µM]

CCN1CCN(c2cc(-c3ccc(F)cc3)c3c(n2)CCCCCC3)CC1
viability change, negative = cytotoxic [1]: -3.64% [at 18.9 µM] | activity change, negative = cytotoxicity [2]: -20.1% [at 18.9 µM]

N[C@@H](CSSC[C@H](N)C(=O)O)C(=O)O
viability change, negative = cytotoxic [1]: 0% [at 0.349 µM] | activity change, negative = cytotoxicity [2]: 11.2% [at 0.349 µM]

O=C(c1ccc(F)cc1)C1CCN(CCn2c(=O)[nH]c3ccccc3c2=O)CC1
Potency [1]: inactive | Potency [2]: inactive

CO[C@@]1(NC(=O)CSCC#N)C(=O)N2C(C(=O)O)=C(CSc3nnnn3C)CS[C@@H]21
Potency [1]: inactive | Potency [2]: inactive

CC(O)CC(C)(C)O (stereo not drawn)
Potency [1]: inactive | Potency [2]: inactive

CC1=CCC(O)(C(C)C)CC1 (stereo not drawn)
Potency [1]: inactive | Potency [2]: inactive

O=Cc1ccc(F)c(Br)c1
Potency [1]: inactive | Potency [2]: inactive

CCCCN(CCCC)C(=O)N(CCCC)CCCC
Potency [1]: inactive | Potency [2]: inactive

O=[Si]=O
Potency [1]: inactive | Potency [2]: inactive

Cn1c(=O)c2c(ncn2CC(=O)O)n(C)c1=O
Potency [1]: inactive | Potency [2]: inactive

CCn1c2ccccc2c2cc([N+](=O)[O-])ccc21
Potency [1]: inactive | Potency [2]: inactive

CC(C)CCCCCOC(=O)CCS
Potency [1]: inactive | Potency [2]: inactive

CCNCCO
Potency [1]: inactive | Potency [2]: inactive

CSc1ccc2c(c1)C(N1CCN(C)CC1)Cc1ccccc1S2 (stereo not drawn)
Potency [1]: inactive | Potency [2]: inactive

OCCCCCO
Potency [1]: inactive | Potency [2]: inactive

CCCC(=O)OCCC(C)C
Potency [1]: inactive | Potency [2]: inactive

NO
Potency [1]: inactive | Potency [2]: inactive
